Results as given in PubChem BioAssay (EPA / NIEHS).
Several values for one entry are separate records, joined by “and”; a condition that tells them apart may be missing. Equal entries are not always repeated. Some compounds were tested as several samples or in several runs, with calls that do not always agree. Activity calls are given as the source filed them. Rule for the calls: active = hit-call score of the fitted dose curve at least 0.9, where 1 is the maximum; inactive = score below 0.9.

Assays:
[1] = read-out: Transforming growth factor beta 1 (TGFb1), TGFB1 (gene 7040); experiment: BSK_KF3CT_TGFb1: BioMAP Diversity Plus: KF3CT Assay for Transforming growth factor beta 1 (TGFb1) Biomarker Activity (AID 2283072); conditions: primary human keratinocytes with fibroblasts; actives raise or lower the signal
How it was run: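 TGF-b1 ELISA on a 24 h dosed co-culture of human keratinocytes and foreskin fibroblasts; cytotoxicity tracked in parallel cultures by SRB staining.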

[2] = read-out: C-C motif chemokine 2 (Homo sapiens) (UniProt P13500); experiment: BSK_KF3CT_MCP1: BioMAP Diversity Plus: KF3CT Assay for Monocyte Chemoattractant Protein 1 (MCP1/CCL2) Biomarker Activity (AID 2283073); conditions: primary human keratinocytes with fibroblasts; actives raise or lower the signal
How it was run: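 Human keratinocyte–foreskin fibroblast co-culture; MCP-1 measured by ELISA 24 h after dosing. Bidirectional fit vs DMSO; cytotoxicity tracked by SRB total protein in parallel cultures.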

[3] = read-out: Matrix Metallopeptidase 9 (MMP9), MMP9 (gene 4318); experiment: BSK_KF3CT_MMP9: BioMAP Diversity Plus: KF3CT Assay for Matrix Metallopeptidase 9 (MMP9) Biomarker Activity (AID 2283074); conditions: primary human keratinocytes with fibroblasts; actives raise or lower the signal;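 for AC50: MMP9 protein level quantified by ELISA in the co-culture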
How it was run: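 ELISA read-out of MMP-9 at 24 h post-dosing in a co-culture of human skin keratinocytes and foreskin fibroblasts. Gain or loss of signal was fitted in both directions against DMSO.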

[4] = read-out: urokinase plasminogen activator (uPA), PLAU (gene 5328); experiment: BSK_KF3CT_uPA: BioMAP Diversity Plus: KF3CT Assay for urokinase plasminogen activator (uPA) Biomarker Activity (AID 2283075); conditions: primary human keratinocytes with fibroblasts; actives raise or lower the signal
How it was run: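 Skin co-culture (keratinocytes + foreskin fibroblasts), human primary; 24 h post-dose; uPA by ELISA; gain/loss fit vs DMSO baseline.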

CD40, CD40 (gene 958) [5] = experiment: BSK_LPS_CD40: BioMAP Diversity Plus: LPS Assay for CD40 Biomarker Activity (AID 2283076); conditions: primary human HUVEC with PBMC; actives raise or lower the signal
How it was run: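 HUVEC plus PBMC co-culture stimulated with LPS; CD40 quantified by ELISA 24 h after compound dosing. Fitting was bidirectional relative to DMSO. SRB staining of parallel cultures flagged overt cytotoxicity.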

[6] = read-out: E-selectin (Homo sapiens) (UniProt P16581); experiment: BSK_LPS_Eselectin: BioMAP Diversity Plus: LPS Assay for Eselectin Biomarker Activity (AID 2283077); conditions: primary human HUVEC with PBMC; actives raise or lower the signal
How it was run: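 Human umbilical vein endothelial cells co-cultured with PBMC under LPS stimulation; cell-surface E-selectin measured by ELISA 24 h after dosing. Change in either direction versus DMSO, with SRB total-protein staining in parallel cultures for cytotoxicity.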

[7] = read-out: Interleukin-8 (IL8), CXCL8 (gene 3576); experiment: BSK_LPS_IL8: BioMAP Diversity Plus: LPS Assay for Interleukin-8 (IL8) Biomarker Activity (AID 2283078); conditions: primary human HUVEC with PBMC; actives raise or lower the signal
How it was run: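 Human umbilical vein endothelial cells co-cultured with PBMC, LPS-stimulated, exposed to compound for 24 h. IL-8 quantified by ELISA; fitted in both directions against DMSO, with SRB total-protein staining of parallel cultures for cytotoxicity.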

[8] = BSK_LPS_SRB: Viability Assessment in the BioMAP Diversity Plus: LPS Assay (AID 2283079); conditions: primary human HUVEC with PBMC;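 note: total protein by sulforhodamine B absorbance as a cytotoxicity measure; measured one day after compound addition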
How it was run: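 Co-culture of human umbilical vein endothelial cells and PBMC, read 24 h after dosing. Total protein by 0.1% SRB staining after 10% TCA fixation, absorbance at 560 nm; bidirectional fit against DMSO.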

[9] = read-out: Interleukin-1 alpha (IL1a), IL1A (gene 3552); experiment: BSK_LPS_IL1a: BioMAP Diversity Plus: LPS Assay for Interleukin-1 alpha (IL1a) Biomarker Activity (AID 2283080); conditions: primary human HUVEC with PBMC; actives raise or lower the signal
How it was run: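 Human umbilical vein endothelial cells co-cultured with PBMC and stimulated with LPS; IL-1a measured by ELISA 24 h after dosing. Bidirectional fitting against DMSO; cytotoxicity checked by SRB staining in parallel cultures.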

[10] = read-out: Monocyte Chemoattractant Protein-1 (MCP1), CCL2 (gene 6347); experiment: BSK_LPS_MCP1: BioMAP Diversity Plus: LPS Assay for Monocyte Chemoattractant Protein-1 (MCP1) Biomarker Activity (AID 2283081); conditions: primary human HUVEC with PBMC; actives raise or lower the signal;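 for AC50: secreted MCP-1 protein quantified by ELISA in culture supernatant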
How it was run: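 Human umbilical vein endothelial cells co-cultured with PBMC, LPS-stimulated; secreted MCP-1 measured by ELISA 24 h after compound addition. Bidirectional curve fitting against DMSO baseline; SRB total-protein staining in parallel cultures for cytotoxicity.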

[11] = BSK_LPS_PGE2: BioMAP Diversity Plus: LPS Assay for Prostaglandin E2 (PGE2) Biomarker Activity (AID 2283082); conditions: primary human HUVEC with PBMC; actives raise or lower the signal;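 for AC50: secreted prostaglandin E2 measured by ELISA in LPS-stimulated co-culture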
How it was run: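 Primary human endothelial cells and blood mononuclear cells, co-cultured with LPS, receive test chemical; PGE2 ELISA follows at 24 h, with SRB-stained parallel cultures flagging cytotoxicity.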

[12] = read-out: Macrophage colony-stimulating factor (MCSF), CSF1 (gene 1435); experiment: BSK_LPS_MCSF: BioMAP Diversity Plus: LPS Assay for Macrophage colony-stimulating factor (MCSF) Biomarker Activity (AID 2283083); conditions: primary human HUVEC with PBMC; actives raise or lower the signal
How it was run: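 HUVEC–PBMC co-culture, M-CSF measured by ELISA 24 h after chemical dosing. Fitted in both directions relative to DMSO as negative control; overt cytotoxicity assessed by SRB total-protein staining in parallel cultures.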

[13] = read-out: Tissue Factor, F3 (gene 2152); experiment: BSK_LPS_TissueFactor: BioMAP Diversity Plus: LPS Assay for Tissue Factor Biomarker Activity (AID 2283084); conditions: primary human HUVEC with PBMC; actives raise or lower the signal
How it was run: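 Human umbilical vein endothelial cells co-cultured with PBMC were dosed with compound. Cell-surface CD142 was measured by ELISA 24 h later. Activity was fitted bidirectionally against DMSO, with SRB total-protein staining in parallel cultures for cytotoxicity.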

[14] = read-out: Tumor necrosis factor (Homo sapiens) (UniProt P01375); experiment: BSK_LPS_TNFa: BioMAP Diversity Plus: LPS Assay for Tumour Necrosis Factor alpha (TNFa) Biomarker Activity (AID 2283085); conditions: primary human HUVEC with PBMC; actives raise or lower the signal;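 note: TNFa protein level quantified by ELISA in the co-culture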
How it was run: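 ELISA-based TNFa endpoint in a human endothelial–PBMC co-culture sampled 24 h post-exposure. Curves were fitted in both directions using DMSO as baseline of activity.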

[15] = read-out: Vascular cell adhesion molecule 1 (VCAM1), VCAM1 (gene 7412); experiment: BSK_LPS_VCAM1: BioMAP Diversity Plus: LPS Assay for Vascular cell adhesion molecule 1 (VCAM1) Biomarker Activity (AID 2283086); conditions: primary human HUVEC with PBMC; actives raise or lower the signal
How it was run: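 Measured by ELISA: VCAM-1 in LPS-activated HUVEC/PBMC co-cultures 24 h after treatment. Values reflect bidirectional fitting with DMSO as baseline.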

CD38, CD38 (gene 952) = experiment: BSK_SAg_CD38: BioMAP Diversity Plus: SAg Assay for CD38 Biomarker Activity (AID 2283087); conditions: primary human HUVEC with PBMC; actives raise or lower the signal
How it was run: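 Measures CD38 on a human endothelial/PBMC co-culture driven by SEB and TSST-1, 24 h after compound exposure, using ELISA with fluorescence detection; DMSO defines baseline for bidirectional curve fitting.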

CD40, CD40 (gene 958) [16] = experiment: BSK_SAg_CD40: BioMAP Diversity Plus: SAg Assay for CD40 Biomarker Activity (AID 2283088); conditions: primary human HUVEC with PBMC; actives raise or lower the signal
How it was run: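 HUVEC plus PBMC co-culture, superantigen-activated, with CD40 read by ELISA 24 h after dosing. Curves fitted in both directions against DMSO. Overt cytotoxicity checked by parallel SRB total-protein staining.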

CD69, CD69 (gene 969) = experiment: BSK_SAg_CD69: BioMAP Diversity Plus: SAg Assay for CD69 Biomarker Activity (AID 2283089); conditions: primary human HUVEC with PBMC; actives raise or lower the signal;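 for AC50: cell surface CD69 protein quantified by ELISA with fluorescence detection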
How it was run: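 Values derive from bidirectional fitting relative to DMSO vehicle. Cells: umbilical vein endothelium plus peripheral blood mononuclear cells, treated 24 h before fluorescent ELISA for CD69.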

[17] = read-out: Monocyte Chemoattractant Protein-1 (MCP1), CCL2 (gene 6347); experiment: BSK_SAg_MCP1: BioMAP Diversity Plus: SAg Assay for Monocyte Chemoattractant Protein-1 (MCP1) Biomarker Activity (AID 2283090); conditions: primary human HUVEC with PBMC; actives raise or lower the signal
How it was run: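 Values derive from bidirectional fitting of ELISA-measured MCP1 against DMSO controls. Readings were taken 24 h after dosing human vascular endothelial cells co-cultured with peripheral blood mononuclear cells under superantigen stimulation.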

[18] = read-out: E-selectin (Homo sapiens) (UniProt P16581); experiment: BSK_SAg_Eselectin: BioMAP Diversity Plus: SAg Assay for Eselectin Biomarker Activity (AID 2283091); conditions: primary human HUVEC with PBMC; actives raise or lower the signal
How it was run: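 Human umbilical vein endothelial cells co-cultured with peripheral blood mononuclear cells, SAg system. E-selectin is measured by ELISA 24 h after dosing and fitted bidirectionally against DMSO. Cytotoxicity is checked by SRB staining of parallel cultures.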

Measured: AC50

Sequence of Tumor necrosis factor (Homo sapiens) (P01375 whole entry, looked up): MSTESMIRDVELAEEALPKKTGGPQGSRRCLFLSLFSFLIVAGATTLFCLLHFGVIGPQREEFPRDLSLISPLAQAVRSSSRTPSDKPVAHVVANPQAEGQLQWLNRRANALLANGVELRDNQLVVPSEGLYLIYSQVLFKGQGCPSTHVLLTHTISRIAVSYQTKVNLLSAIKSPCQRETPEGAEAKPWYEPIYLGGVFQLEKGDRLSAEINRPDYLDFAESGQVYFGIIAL
Sequence of E-selectin (Homo sapiens) (P16581 whole entry, looked up): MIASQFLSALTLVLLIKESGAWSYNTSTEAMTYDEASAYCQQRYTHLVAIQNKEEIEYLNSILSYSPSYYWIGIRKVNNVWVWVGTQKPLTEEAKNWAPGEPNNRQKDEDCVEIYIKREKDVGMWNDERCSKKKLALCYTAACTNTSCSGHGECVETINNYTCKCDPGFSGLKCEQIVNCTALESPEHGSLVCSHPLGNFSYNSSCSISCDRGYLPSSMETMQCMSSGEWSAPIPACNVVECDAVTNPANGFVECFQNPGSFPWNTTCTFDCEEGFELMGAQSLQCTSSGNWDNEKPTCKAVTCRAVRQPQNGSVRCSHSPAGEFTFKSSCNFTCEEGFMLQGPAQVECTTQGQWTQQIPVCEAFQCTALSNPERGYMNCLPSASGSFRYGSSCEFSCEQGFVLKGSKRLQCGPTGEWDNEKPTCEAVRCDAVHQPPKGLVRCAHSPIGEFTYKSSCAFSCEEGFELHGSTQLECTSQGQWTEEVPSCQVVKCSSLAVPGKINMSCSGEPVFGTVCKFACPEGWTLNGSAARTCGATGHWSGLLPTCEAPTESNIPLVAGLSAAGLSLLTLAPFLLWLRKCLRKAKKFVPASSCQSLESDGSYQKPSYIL

Cc1cccc(OP(=O)(Oc2cccc(C)c2)Oc2cccc(C)c2)c1
inactive: [1] | [2] | [4] | CD40, CD40 (gene 958) [5] | [6] | [7] | [8] | [9] | [10] | [11] | [12] | [13] | [15] | CD38, CD38 (gene 952) | CD40, CD40 (gene 958) [16] | CD69, CD69 (gene 969) | [17] | [18]
active: [3] 20.3 µM | [14] 32.3 µM

N#CCCC(Br)(C#N)CBr (stereo not drawn)
active: [1] 11.3 µM | [2] 20 µM | [3] 20 µM | [4] 23.9 µM | CD40, CD40 (gene 958) [5] 8.78 µM | [6] 20 µM | [7] 26.7 µM | [8] 20 µM | [9] 11.7 µM | [10] 11 µM | [12] 10.6 µM | [13] 21.4 µM | [14] 13 µM | [15] 9.05 µM | CD38, CD38 (gene 952) 10.2 µM | CD40, CD40 (gene 958) [16] 11.2 µM | CD69, CD69 (gene 969) 17 µM | [17] 20 µM | [18] 20 µM
inactive: [11]

Cc1ccc(OP(=O)(Oc2ccc(C)cc2C)Oc2ccc(C)cc2C)c(C)c1
active: [3] 8.84 µM | [4] 20 µM | CD40, CD40 (gene 958) [5] 6.48 µM | [9] 5.81 µM | [10] 20 µM | [12] 10.7 µM | [14] 34.1 µM | CD40, CD40 (gene 958) [16] 20 µM | CD69, CD69 (gene 969) 20 µM | [17] 5.89 µM
inactive: [1] | [2] | [6] | [7] | [8] | [11] | [13] | [15] | CD38, CD38 (gene 952) | [18]

CC1(C)[C@H](C(=O)O[C@H](C#N)c2cccc(Oc3ccccc3)c2)[C@@H]1/C=C(\Cl)C(F)(F)F
inactive: [1] | [2] | [4] | CD40, CD40 (gene 958) [5] | [6] | [7] | [8] | [9] | [10] | [12] | [13] | [15] | CD38, CD38 (gene 952) | CD69, CD69 (gene 969) | [17] | [18]
active: [3] 0.357 µM | [4] 0.12 µM | [7] 0.0495 µM | [9] 21.3 µM | [11] 904 nM and 862 nM | CD38, CD38 (gene 952) 5.06 µM | CD40, CD40 (gene 958) [16] 4.51 µM | CD69, CD69 (gene 969) 3.39 µM

O=C(O)COc1cc(Cl)c(Cl)cc1Cl
inactive: [1] | [2] | [3] | [4] | CD40, CD40 (gene 958) [5] | [6] | [7] | [8] | [9] | [10] | [11] | [12] | [13] | [15] | CD38, CD38 (gene 952) | CD40, CD40 (gene 958) [16] | CD69, CD69 (gene 969) | [17] | [18]
